Screening data deposited in PubChem by National Center for Advancing Translational Sciences (NCATS).
Rows were chosen to be rich in hits. Some 1.5% of all compounds tested hit in one or more screens of this group.
Tb PFK inh: inhibitors of T. brucei phosphofructokinase | T. brucei PFK, ADP-Glo luminescence | Potency, µM (doses to about 57.5 µM), inactives show top-dose activity, negative = inhibition, usual class: inhibitors | 330,000 tested, 0.17% active;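 also: potency is read from the fitted curve at half-maximal effect; 0% = uninhibited 1x PFK enzyme wells and -100% = no-enzyme wells; nearly all actives have a fitted effect of over 60% in size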
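ADP-Glo luminescence quantified ADP after 45 min at room temperature, with 1.25 nM T. brucei PFK, 0.1 mM ATP and 0.5 mM fructose-6-phosphate in pH 8.0 TEA buffer. qHTS titrations up to 57 µM; curves classified by quality.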
WRN helicase inh: inhibitors of human WRN helicase. Q14191. WRN helicase unwinding, fluorescent forked duplex, kinetic. Potency, µM (top dose mostly 114 µM), inactives show at the top dose activity change, negative = inhibition, usual class: inhibitors. 360,000 tested, 0.46% active; also: potency is read from the fitted curve at half-maximal effect; nearly all actives have a fitted effect of over 55% in size
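Screening of the MLSMR collection measured strand separation of a quenched forked DNA duplex (100 nM) by 20 nM WRN with 2 mM ATP, all final. Compounds were preincubated with enzyme 15 min at room temperature.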
PGK inhibitor: blocks T. brucei phosphoglycerate kinase | Potency, µM (titrated, usually from 57.5 µM), for inactives: at the highest dose activity change, negative = inhibition, usual class: inhibitors | P07378 | PGK/GAPDH coupled, Kinase-Glo luminescence, 60 min | 380,000 tested, 0.043% active; also: potency is read from the fitted curve at half-maximal effect; nearly all actives have a fitted effect of over 60% in size
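Luminescent ATP detection (Kinase-Glo Plus) follows a 60-minute room-temperature incubation, with wells lacking PGK as controls. Buffer: 100 mM TEA (pH 7.6), 5 mM MgCl2, 0.01% Tween-20. Coupling enzyme GAPDH (100 nM final) supplies unstable 1,3-BPG in-well.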
FEN1 inh: blocks human flap endonuclease 1; Recombinant FEN1 flap cleavage, fluorescence, 15 min; AID 588795; 390,000 tested, 0.35% active; Potency, µM (doses to about 114 µM), inactives show at the top dose activity change, negative = inhibition, actives largely listed as inhibitors; P39748; also: potency is read from the fitted curve at half-maximal effect; nearly all actives have a fitted effect of over 65% in size
Target sequence (P39748 whole entry, looked up): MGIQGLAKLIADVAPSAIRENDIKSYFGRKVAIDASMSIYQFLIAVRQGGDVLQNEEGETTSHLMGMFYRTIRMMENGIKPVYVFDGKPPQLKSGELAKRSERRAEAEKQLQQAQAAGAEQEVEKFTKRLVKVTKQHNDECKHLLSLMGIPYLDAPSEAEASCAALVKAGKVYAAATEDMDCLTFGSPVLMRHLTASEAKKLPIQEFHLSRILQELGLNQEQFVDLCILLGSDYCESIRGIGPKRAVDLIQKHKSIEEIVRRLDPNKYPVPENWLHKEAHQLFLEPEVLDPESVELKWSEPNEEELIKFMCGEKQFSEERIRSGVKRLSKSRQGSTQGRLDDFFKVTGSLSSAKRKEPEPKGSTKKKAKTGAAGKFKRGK
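FEN1 at 10 nM preincubated with compounds 15 min at room temperature, then flap DNA substrate added at 50 nM final. Signal read at 0 and 15 min; concentration-response fitted with four-parameter Hill equation.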
PI5P4Ka inh: PI5P4K alpha (human) kinase inhibition; P48426; PI5P4Kalpha enzyme, ADP-Glo luminescence, 60 min; hits give low values; max response, %; 330,000 tested, 1.2% active; AID 652105; active = max response of -50% or lower; inconclusive = between -30% and -50%; inactive = -30% or higher; also: value at the top dose of about 77 µM
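Human PI5P4Kalpha with substrate in 0.038 M HEPES pH 7.4, 0.28 mM EGTA, 0.1% CHAPS, 5% DMSO; reaction started with 5 microM ATP (final), 60 min at room temperature. ADP formed read by ADP-Glo luminescence.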
TDP1 inh: TDP1 (human) enzyme inhibition; Q9NUW8; recombinant TDP1, AlphaScreen DNA substrate cleavage; Potency, µM (top dose mostly 130 µM), without a hit: top-dose activity change, negative = inhibition, hits mostly inhibitors; 350,000 tested, 0.28% active; AID 485290; also: potency is read from the fitted curve at half-maximal effect; nearly all actives have a fitted effect of over 40% in size
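Compounds were preincubated with Tdp1 (1 nM final) for 15 min at room temperature before substrate (15 nM final) started a 5 min reaction; beads (10 ug/ml final) were then added for 10 min before AlphaScreen detection.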
ADP-Glo counter: counter-screen for PI5P4K inhibitors: ADP-Glo detection interference, no enzyme. shares compounds with PI5P4Ka inh. ADP-Glo detection counter-screen, luciferase luminescence, no enzyme. Potency, µM (top dose mostly 76.9 µM), without a hit: top-dose activity change, negative = inhibition, most hits filed as inhibitors. 1,100 tested, under 10 active. AID 743285
The depositor's hits bear a star; i = inactive; ? = inconclusive; . = no result given; [ ] = dose if it differs, or a comment. Unless noted, calls follow the shape of the dose curve; as a rule, active = well fitted curve in the direction sought with a large enough effect; inconclusive = small, poorly fitted or top-dose-only effect, or another doubt; inactive = no such curve, though single readings can be large; an effect the other way counts as inactive or inconclusive. Unless noted, % is scaled to controls: 0 for no effect and ±100 for the full control effect.

SMILES | Tb PFK inh | WRN helicase inh | PGK inhibitor | FEN1 inh | PI5P4Ka inh | TDP1 inh | ADP-Glo counter
O=C(O)c1cc(-c2ccc(-c3c(-c4ccc5c(c4)OCO5)noc3-c3ccsc3)cc2)nc2ccccc12 | 1% | ? | -4% | -23% | -71* | . | 0%
COc1cc(N(C)C)c(OC)cc1C=O | . | . | . | -2% | . | . | .
CCOC(=O)C1CCCN(C(=O)c2ccc(F)c(C)c2)CC1 (centres undefined) | . | -4% | . | . | ? | . | -1%
O=C(c1ccc2nc(-c3ccco3)c(-c3ccco3)nc2c1)N1CCN(c2ncccn2)CC1 | -17% | 45µM* | -5% | -15% | -53* | . | -4%
COc1ccc(NC(=O)[C@@H]2CC=C[C@@H]3CCN(C4CC4)C(=O)[C@@H]32)cc1 | . | . | . | -5% | . | . | .
O=C(C[n+]1cccc(Br)c1)c1ccc(F)cc1 | . | . | . | 11% | . | . | .
CCOc1cc(N2CCOCC2)c(OCC)cc1NC(=O)COC(=O)c1cc(C)oc1C | 4% | -1% | i | 0% | 0 | -4% | .
CCc1sc(C(=O)Nc2ccc3c(c2)OCO3)cc1C | -11% | -28% | -5% | -15% | -72* | 4% | 5%
COc1ccc(CCNC(=O)CNCC(c2ccccc2)N(C)C)cc1OC (centres undefined) | -9% | 3% | i | -8% | -2 | . | -2%
CCCCc1nc2c(c3c1C[C@H](C)OC3)CN(C(=O)COC)CC2 | . | . | . | . | . | 12%[12.3 µM] | .
CCS(=O)(=O)Nc1ccc(-c2nc3cccnc3s2)cc1 | -2% | 4% | -2% | ? | -59* | . | -9%
Cc1c(-c2csc(N)n2)cnn1C | 2% | -27% | 0% | 0% | -1 | 6% | .
CC(C)(C)C1=Nn2c(nnc2-c2n[nH]c3c2CCC3)SC1 | -3% | -3% | -9% | -1% | -61* | 9% | 1%
C=CCN1C(=O)/C(=C2/Sc3ccccc3N2CC)SC1=S | -3% | 12% | i | -2% | 3 | . | .
Cc1cc(NC(=O)CSc2sc3c(O)cc(=O)[nH]c3c2C#N)ccc1Br | 1% | -7%[11.6 µM] | 1% | ? | -104* | 0% | 5%
N#Cc1cccc(NS(=O)(=O)c2ccc3c(c2)CCC(=O)N3)c1 | . | . | . | . | . | 1% | .
CC1(C2CC2)NC(=O)N(CC(=O)NCC(=O)Nc2ccc(F)c(F)c2F)C1=O (centres undefined) | -3% | 3% | -7% | 1% | 2 | -1% | .
NC(=O)NC(CC(=O)OCC(=O)Nc1nnc(-c2ccccc2)o1)c1ccc(Cl)cc1 (centres undefined) | . | 3% | 8% | . | 9 | . | .
OC[C@H]1NC[C@H](O)[C@@H](O)[C@@H]1O | . | . | . | . | . | 9% | .
Cc1ccc(S(=O)(=O)CCC(=O)Nc2nnc(-c3ccc(F)cc3)o2)cc1 | -4% | -3% | -4% | -1% | 7 | -7% | .
O=C(COC(=O)c1ccc(S(=O)(=O)NCc2ccco2)cc1)NCc1ccc(F)cc1 | 0% | -12% | -7% | 19% | -16 | -10% | .
C[C@H](CO)N1C[C@H](C)[C@@H](CN(C)S(=O)(=O)c2ccc3c(c2)OCCCO3)OCc2cnnn2CCCC1=O | . | -4% | i | . | -61* | . | -3%
Cc1ccc(NC(=O)N2CCC(NC(=O)c3cccc(C)c3)CC2)cc1 | -11% | -7% | -2% | 11% | -78* | . | -5%
CC(C)C(=O)N1CCN(c2ccccc2NC(=O)c2ccco2)CC1 | -1% | -15% | -35% | ? | -59* | . | 2%
Cc1ccc(Nc2nnns2)cc1C | -7% | -3% | -7% | -2% | -22 | 5% | .
SMILES | Tb PFK inh | WRN helicase inh | PGK inhibitor | FEN1 inh | PI5P4Ka inh | TDP1 inh | ADP-Glo counter
COc1ccc(-c2cc(C(F)F)n3ncc(C(=O)n4ccnc4C)c3n2)cc1 | 10% | -3% | -12% | 2% | -26 | 8% | 3%
Cc1ccc(N(C(=O)CNC(=O)c2ccco2)C(C(=O)NC2CCCC2)c2cccnc2)c(C)c1 (centres undefined) | -4% | 7% | -1% | 13% | -58* | . | -1%
COc1cc(C)c2ccccc2n1 | . | . | . | -3% | . | . | .
Cc1ccc(-c2cc(C(=O)NCc3ccco3)c3ccccc3n2)o1 | ? | 56µM* | ? | -4% | -88* | . | -1%
CCn1c(CCc2nc3ccccc3[nH]2)n[nH]c1=S | 2% | -3% | -10% | -3% | 5 | -5% | .
O=C(NC1CC1)C1=C[C@H](c2c[nH]c3ccccc23)C[C@H](OCCCCO)O1 | 3% | 2% | i | -5% | -19 | 1% | .
Cc1ccc(-c2csc(NC(=O)c3ccno3)n2)cc1 | -6% | -25%[57.1 µM] | -1% | 4% | -53* | 4% | -3%
COc1cc(/C=C/c2nc3ccccc3nc2/C=C/c2cc(OC)c(OC)c(OC)c2)cc(OC)c1OC | . | . | . | -4% | . | . | .
O=C1c2cccnc2C(=O)N1c1nc(-c2ccccc2)cs1 | . | . | . | -8% | . | . | .
Cc1cc(NC(=O)CN2CCN(C)CC2)no1 | -4% | 5% | i | ? | -51* | -7% | 3%
O=C(O)CN1C(=O)/C(=C\c2ccccc2OCc2ccccc2)SC1=S | . | -8% | -2% | . | -15 | . | .
Nc1nc(N)nc(-c2cc(O)ccc2O)n1 | -2% | -14% | -6% | -10% | ? | -1% | .
CC(=O)Nc1cc(NC(C)=O)cc(C(=O)N2CCCC3CCCCC32)c1 (centres undefined) | ? | ? | -7% | -20% | -65* | . | 0%
COc1cccc(CNC(=O)CN2c3cccc4cccc(c34)S2(=O)=O)c1 | ? | -10%[11.6 µM] | -16% | -12% | -65* | . | -7%
O=C(O)c1cccc(-n2cc(-c3cccc(C(F)(F)F)c3)cn2)c1 | 14% | -7% | -4% | -4% | -62* | . | -4%
